# According to publication PMC7819943, “Rice protein-binding microarrays: a tool to detect cis-acting elements near promoter regions in rice”:
# Whole data set: some 35,000 sequences, median “fluorescence intensity (a.u.)” near 10,000, cut for the highest 2% near 52,000. The sample holds the highest values, similar sequences and a random draw of the others, so the mix is not that of the screen.
# Target: T1, OsWOX13 (Oryza sativa, UniProt Q5QMM3 1-267)
# T1 sequence: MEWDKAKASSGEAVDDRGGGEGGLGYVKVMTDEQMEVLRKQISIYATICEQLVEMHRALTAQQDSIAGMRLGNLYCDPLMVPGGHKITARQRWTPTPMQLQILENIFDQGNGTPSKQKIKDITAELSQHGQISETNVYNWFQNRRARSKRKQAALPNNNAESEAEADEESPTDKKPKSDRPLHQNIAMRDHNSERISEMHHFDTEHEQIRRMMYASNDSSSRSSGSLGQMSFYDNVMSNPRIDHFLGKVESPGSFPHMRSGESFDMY
# Assay: protein-binding microarray (RPBM); PBS, 2% BSA, 51.3 ng/ul salmon testes DNA, 50 uM zinc acetate, 200 nM TF, 25 C, 1 h; high values mean tight binding
# Settings: protein: recombinant; tags: N-terminal polyhistidine and DsRed monomer fusion (pET32a); label: CyDye5-dUTP incorporated in the synthesized complementary strand; 3' TTTTT single-stranded linker to array surface; dsDNA, one strand shown
# In short: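 Ni–NTA purification followed expression in E. coli BL21-CodonPlus of transcription factors fused N-terminally to a polyhistidine tag and DsRed. At 200 nM in PBS with 2% BSA, salmon testes DNA and 50 µM zinc acetate, the protein was incubated for 1 h at 25 °C with a custom Agilent array that had been primer-extended with Cy5-dUTP and blocked with 2% BSA. After washing, the array was read on an Axon 4000B scanner. The binding signal is per-feature fluorescence intensity in arbitrary units.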
row,Sequence,binding signal
1,CCAAATCAATCAAATCGCATTCCACCAATTCTCCACTCTCCGGAGTCACCTAGTGCAG,27300 fluorescence intensity (a.u.)
2,GAAATGGGCCTAATTGTCGGTCACATACCGAGTAAATGGGCGGAGTCACCTAGTGCAG,4300 fluorescence intensity (a.u.)
3,ATCTCCAAAATTTTAAATTTTAATTAAAACCTAACTTACACGGAGTCACCTAGTGCAG,6930 fluorescence intensity (a.u.)
4,CAGATCAATTTATCGAGATTGATCAAAAGCAAGATGATGCCGGAGTCACCTAGTGCAG,35000 fluorescence intensity (a.u.)
5,TGATTAACAGCAACCATAGACGGGACAGGCCAGCCCACCACGGAGTCACCTAGTGCAG,3260 fluorescence intensity (a.u.)
6,GATTATGATTTGGAGAAAATTGCATCCATAAAACATTAATCGGAGTCACCTAGTGCAG,8000 fluorescence intensity (a.u.)
7,AAACTGATTGACGGTTTTCTTTCTAAAACTGATTTTCAGGCGGAGTCACCTAGTGCAG,43200 fluorescence intensity (a.u.)
8,ACAATGATTGATTAATGTTTGATAGTAACAGCCATGAGAGCGGAGTCACCTAGTGCAG,58800 fluorescence intensity (a.u.)
9,ATTTTGGTTTCTGTTATTGACAAAACAACTCACTCATTCCCGGAGTCACCTAGTGCAG,3480 fluorescence intensity (a.u.)
10,AAATAACTGGTGGATATTTGTACGCTGCCCCTGAGGAACTCGGAGTCACCTAGTGCAG,3900 fluorescence intensity (a.u.)
11,ATAGTGATAGGTCTGTCAATGCAGTGAGGTCCTGAAAACCCGGAGTCACCTAGTGCAG,8210 fluorescence intensity (a.u.)
12,ATCTGTGTAGTCAATTATATTCTCCCTGGGGCCAAACGAACGGAGTCACCTAGTGCAG,4100 fluorescence intensity (a.u.)
13,GTCATCAATGATTCAGTGTTAACTACTCCATTTCTAGAAACGGAGTCACCTAGTGCAG,3880 fluorescence intensity (a.u.)
14,CTGGATTGGTGATTGATTATCCGAGCAAGCAAAGACGATGCGGAGTCACCTAGTGCAG,63800 fluorescence intensity (a.u.)
15,GGGTGATATAAATTAGGAGGTGATAATAATTATTTCTTGGCGGAGTCACCTAGTGCAG,26700 fluorescence intensity (a.u.)
16,AGGCACTAAAATAATCTAATTGATTAACTAATCGGTCACCCGGAGTCACCTAGTGCAG,25300 fluorescence intensity (a.u.)
17,TGGAATTCATCTAATTATATCATTTTCCTCCATACTAGCTCGGAGTCACCTAGTGCAG,3430 fluorescence intensity (a.u.)
18,ACATTAATGATTAGAGACCATATTGTCATCAACTATTGTACGGAGTCACCTAGTGCAG,30800 fluorescence intensity (a.u.)
19,TTGATTGGGAGGAAGCCAAGAAGAAGTCAAGAACTGCCCACGGAGTCACCTAGTGCAG,31900 fluorescence intensity (a.u.)
20,TAAAATTGCATGTGATCATTTTGTAAGCTAAACTTTTATTCGGAGTCACCTAGTGCAG,11600 fluorescence intensity (a.u.)
21,CAAGAAATGACTTAATTAGAAAACCTCTTTGGAGCACCCACGGAGTCACCTAGTGCAG,11000 fluorescence intensity (a.u.)

row,Sequence,binding signal
1,TCAATCAATCAATTAATTAGTAATTCAAAGTACTAAACACCGGAGTCACCTAGTGCAG,40200 fluorescence intensity (a.u.)
2,CCTAATTTGCGTGATTGGATTGGTTGGTTGTGTTGTAATGCGGAGTCACCTAGTGCAG,65000 fluorescence intensity (a.u.)
3,ATTTTAATTTTAATTATTAATACTCCATTAGCATTTAGTTCGGAGTCACCTAGTGCAG,18200 fluorescence intensity (a.u.)
4,ACCTTAAATTTGTAGTTGATTTTAGGGTTTTCTCATTGAACGGAGTCACCTAGTGCAG,27700 fluorescence intensity (a.u.)
5,CGCTTGATCTGGGGTGGGGTCGCGAGTGGTGGAGGAGGTGCGGAGTCACCTAGTGCAG,3600 fluorescence intensity (a.u.)
6,TTTTAGATTGGGTTATTTATAAGGCTAAGTTTTAATTTAACGGAGTCACCTAGTGCAG,4150 fluorescence intensity (a.u.)
7,GGGGATTGGGAGTTTATACAAGGGAATTGATGGTGAGATTCGGAGTCACCTAGTGCAG,21000 fluorescence intensity (a.u.)
8,TCTAATTAATTTGTCATTAGCAAATGTTTATTGTAGCATCCGGAGTCACCTAGTGCAG,58400 fluorescence intensity (a.u.)
9,ATTTTACAGGGTGATTTGAACATACAGTAATTATGGCCAACGGAGTCACCTAGTGCAG,6520 fluorescence intensity (a.u.)
10,ATAATTGATTGCTTTTGATGATTTCACCCTTATTTTGCTGCGGAGTCACCTAGTGCAG,65100 fluorescence intensity (a.u.)
11,TGAAAGTAATTTGATGCTATAAGTCAAAGTTAAAGAGATGCGGAGTCACCTAGTGCAG,3500 fluorescence intensity (a.u.)
12,GACGCGTCGGTGCTGATTGACTCGACGGCCGGCAACGTGGCGGAGTCACCTAGTGCAG,22800 fluorescence intensity (a.u.)
13,AGTCAATCAGTCAATCTGGACCGTCCACGGCAGAAGAAGTCGGAGTCACCTAGTGCAG,30700 fluorescence intensity (a.u.)
14,ACATAACATATGAGATTGAAATTTCTTGAACCATACATTACGGAGTCACCTAGTGCAG,9950 fluorescence intensity (a.u.)
15,TTGACAGTTAATCCTAGGTCTATCTATCGCACTGAGTTTGCGGAGTCACCTAGTGCAG,12400 fluorescence intensity (a.u.)
16,ATGTGTCAATTAATTATTTGCCACTCGCTGTCTATGACATCGGAGTCACCTAGTGCAG,28300 fluorescence intensity (a.u.)
17,GGCTATTTCGTCCCAATTACCAATGGGCTAATTTTGGATCCGGAGTCACCTAGTGCAG,5000 fluorescence intensity (a.u.)
18,AGCAAATTTAAATTTGATAGTATAGAATTGGTTCTGAGGTCGGAGTCACCTAGTGCAG,52400 fluorescence intensity (a.u.)
19,TTCTGATTGATGTCAGGAGTGGCGTGCGTACCAGTGCTGTCGGAGTCACCTAGTGCAG,58100 fluorescence intensity (a.u.)
20,GCAAATGGATTGTACAACTATGGAAGGGGCAGGTTCGAGGCGGAGTCACCTAGTGCAG,5170 fluorescence intensity (a.u.)
21,GATAATAGATAATAGATAGATTGAAGATTAGGAAAGGGAACGGAGTCACCTAGTGCAG,54800 fluorescence intensity (a.u.)
